For 40 compounds, inhibition results are on record in ChEMBL document CHEMBL3433997, “St. Jude Leishmania screening dataset” (2016).

For the first assay, the target named is Solute carrier family 2, facilitated glucose transporter member 1 (Homo sapiens) (UniProt P11166). The assay can be described thus: ST_JUDE_LEISH: Cytotoxicity at 2uM final concentration against transgenic Leishmania Mexicana promastigotes LmGLUT1 that are glucose transport deficient and complemented with the human glucose transporter GLUT1. Activity is measured by DNA content using SYBR green in vitro. Format: functional.
Solute carrier family 2, facilitated glucose transporter member 1 (Homo sapiens), sequence (P11166 whole entry): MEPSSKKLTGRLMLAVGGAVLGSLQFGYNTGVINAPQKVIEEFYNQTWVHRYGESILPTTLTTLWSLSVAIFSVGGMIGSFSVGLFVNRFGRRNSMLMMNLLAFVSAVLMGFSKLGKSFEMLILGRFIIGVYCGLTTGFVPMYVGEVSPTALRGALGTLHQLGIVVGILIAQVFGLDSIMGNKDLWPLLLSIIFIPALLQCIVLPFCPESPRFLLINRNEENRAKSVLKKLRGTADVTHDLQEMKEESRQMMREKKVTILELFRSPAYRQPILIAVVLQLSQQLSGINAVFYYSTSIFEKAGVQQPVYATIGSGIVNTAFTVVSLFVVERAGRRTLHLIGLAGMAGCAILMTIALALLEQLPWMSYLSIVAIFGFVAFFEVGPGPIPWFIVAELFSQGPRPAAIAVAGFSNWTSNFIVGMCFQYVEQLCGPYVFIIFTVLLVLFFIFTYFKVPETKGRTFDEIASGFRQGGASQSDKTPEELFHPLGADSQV
By inhibition is commonly meant the relative decrease from the control value, in per cent. For the compound `O=c1[nH]c2c(cc1CNC1CCCCC1)c(-c1ccc(F)cc1)nn2-c1ccccc1`, the inhibition is -1.4%.
Same read-out and setting: in the case of `O=C(Nc1cccc(-c2ccc(-c3nc4ccccc4[nH]3)cc2)c1)c1ccncc1` it was 8.95%; in that of `COc1cc(NCC(CN)Cc2ccc3c(c2)OCO3)nc2ccccc12` (stereo not given), 4.7%; in that of `O=C(Nc1ccccc1-c1nc2ccccc2s1)C(Cl)(Cl)Cl`, 0.49%.
Same read-out and setting: in the case of `Cc1noc(C)c1-c1cccc(CNCc2cccc(-c3csc(-c4nc5ccccc5[nH]4)c3)c2)c1` it was 2.13%; in that of `O=c1cc(NCCCNCc2cc(C(F)(F)F)ccc2Cl)[nH]c2ccccc12`, -0.91%; in that of `COc1ccc2nc(C)cc(Nc3ccc(Oc4ccc5ccccc5c4Cl)c(Cl)c3)c2c1`, 13.7%.
On to `Cc1cc(NC2CCN(CC3CCCCC3)C2)nc(Nc2ccc(Cl)cc2)n1` (stereo not given), for which the inhibition came to 3.89%.
Same read-out and setting: with `CCCc1cn2c3c(cc(C(=O)N[C@@H](Cc4ccccc4)[C@H](O)CNC4CCCCC4)cc13)N(C)S(=O)(=O)CC2` the figure was 1.94%.
The same measure, in the same setting: with `CC(C)[C@H](NCC(=O)c1ccccc1)C(=O)O` the figure was -0.14%; with `COc1ccc2ccccc2c1CCCCN1CCN(CC(c2ccc(F)cc2)N2CCC(N3CCCC3)CC2)CC1` (stereo not given), 3.25%; with `Cc1c(CC(=O)N(C)C2CCN(CCCCCNC(=O)/C=C/c3ccc(Cl)c(Cl)c3)CC2)sc2ccc(Cl)cc12`, 7.99%.
The same measure, in the same setting: in the case of `C[C@@H](Nc1nc(NCc2ccccc2)c2sccc2n1)c1ccccc1` it was 24%; in that of `Cc1cc(N[C@@H](CC(C)C)C(=O)NCCOc2ccccc2)nc(Nc2ccccc2)n1`, 6.84%.
For the compound `N=C(N)NC(=O)Nc1cc(Br)c(Cl)c(C(F)(F)F)c1`, the inhibition worked out at 4.79%.
Regarding `CCc1cn2c3c(cc(C(=O)N[C@@H](Cc4ccccc4)[C@H](O)CNC(C)C)cc13)N(C)S(=O)(=O)C2`, the inhibition was -2.02%.
Same read-out and setting: with `CC(=O)Oc1c(C2CCN(CCCCNC(=O)c3ccc(-c4ccc(C#N)cc4)cc3)CC2)ccc2c1CCCC2` the figure was 0.47%; with `CC(=O)Nc1ccc(CNCCc2ccc(NC(=O)c3cc(Cl)cc(Cl)c3)cc2)cc1`, -0.73%; with `CN1CCN(c2ccnc3ccc(NC(=O)Nc4ccc5c(c4)CCC5=O)cc23)CC1`, 3.7%.
On the same count and under the same terms, in the case of `CCN(CC)CCCC(C)Nc1c(-c2ccc(C)cc2)cnc2ccccc12` (stereo not given) it was 9.89%.
The same measure, in the same setting: in the case of `CCNc1cc(C(=O)N[C@@H](Cc2ccccc2)[C@H](O)CNC(C)(C)CC(C)(C)C)c(F)c(N2CCCCS2(=O)=O)c1` it was -2.27%; in that of `O=C(NC1CC1)C1CCN(Cc2cc3ccccc3n2Cc2ccc(Cl)cc2)CC1`, -2.52%; in that of `CC1CCCN1Cc1cccc(-c2ccc(C(=O)NCCOc3ccccc3)s2)c1` (stereo not given), 72%.
Turning to `Cc1cccc2nc(-c3ccc(-c4cccc(CN5CCCC5CN)c4)cc3)[nH]c12` (stereo not given), the inhibition is 1.08%.
The same measure, in the same setting: with `CC(C)CNCc1cccc(-c2cccc(CNC3CCN(Cc4ccccc4)CC3)c2)c1` the figure was 1.93%.
The same measure, in the same setting: with `Cc1ccc(NC(=O)c2ccnc(N3CCN(c4ccncc4)CC3)c2)cc1F` the figure was 3.18%.
Same read-out and setting: in the case of `C=CCc1cc(C2CCN(CCCCNC(=O)c3ccc(-c4ccc(C#N)cc4)cc3)CC2)c(OCC(N)=O)c2c1CCCC2` it was 0.81%; in that of `CN1CCN(CCCN(Cc2csc(-c3ccc(CNCc4ccccc4)cc3)n2)S(=O)(=O)c2ccccc2)CC1`, 12.2%; in that of `Cc1cccc(-c2nc(Nc3ccncc3)c3ccc([N+](=O)[O-])cc3n2)n1`, 5.77%.
Consider `CC(CCCCOCCc1ccccc1)NCC(O)c1cc(Cl)c(N)c(Cl)c1` (stereo not given), for which the inhibition came to 2.66%.
On the same count and under the same terms, in the case of `Cc1cc(N2CCCC2=O)ccc1-c1ccc(C(=O)N2CCC(Oc3cccc(Cl)c3)CC2)cc1` it was 0.43%.
On the same count and under the same terms, with `C=C[C@]1(C)C[C@@H](OC(=O)NC(=O)CCCS(=O)(=O)c2nnc(C)s2)[C@]2(C)[C@H](C)CC[C@]3(CCC(=O)[C@H]32)[C@@H](C)[C@@H]1O` the figure was 11.1%.
Consider `S=C(NCCCCCN1CCC(c2c[nH]c3ccccc23)CC1)Nc1ccc(Cl)c(Cl)c1`, for which the inhibition was 1.88%.
As for `CCCC(CNCc1cccc(OC(F)(F)C(F)F)c1)CNc1cc(=O)c2ccccc2[nH]1` (stereo not given), the inhibition is -0.75%.
On to `OCCN1CCN(Cc2cccc(-c3ccc(-c4nc5cc(C(F)(F)F)ccc5[nH]4)s3)c2)CC1`, for which the inhibition is 2.38%.
With `CCN1CCN(c2cc(C)c3cc(NC(=O)c4cccc(Cl)c4)ccc3n2)CC1`, the inhibition amounted to 7.2%.
On the same count and under the same terms, with `Cc1cc(NCCc2ccc(O)cc2)nc(NCC(c2ccccc2)c2ccccc2)n1` the figure was 12.9%.
The same measure, in the same setting: in the case of `CCCCCCCCCC(=O)NCC1CC(Br)=NO1` (stereo not given) it was -2%; in that of `COc1ccc(Nc2ncc(C#N)c(Nc3ccccc3C(N)=O)n2)cc1N1CCN(C)CC1`, 15.8%; in that of `CC(=O)Nc1cccc(CNCc2ccc(-c3cnc(N4CCCC(C)(C)C4)nc3)cc2)c1`, -2.79%.

A further assay concerns the target Hexose transporter 1 (Plasmodium falciparum) (UniProt O97467). The assay can be described thus: ST_JUDE_LEISH: Cytotoxicity at 2uM final concentration against transgenic Leishmania Mexicana promastigotes LmPfHT that are glucose transport deficient and complemented with the Plasmodium falciparum hexose transporter. Activity is measured by DNA content using SYBR green in vitro. Format: functional.
`O=c1[nH]c2c(cc1CNC1CCCCC1)c(-c1ccc(F)cc1)nn2-c1ccccc1`: the inhibition was -1.47%.
On the same count and under the same terms, with `O=C(Nc1cccc(-c2ccc(-c3nc4ccccc4[nH]3)cc2)c1)c1ccncc1` the figure was 4.33%.
For the compound `COc1cc(NCC(CN)Cc2ccc3c(c2)OCO3)nc2ccccc12` (stereo not given), the inhibition was determined as 3.95%.
Same read-out and setting: with `O=C(Nc1ccccc1-c1nc2ccccc2s1)C(Cl)(Cl)Cl` the figure was 1.24%; with `Cc1noc(C)c1-c1cccc(CNCc2cccc(-c3csc(-c4nc5ccccc5[nH]4)c3)c2)c1`, 3.22%.
Same read-out and setting: in the case of `O=c1cc(NCCCNCc2cc(C(F)(F)F)ccc2Cl)[nH]c2ccccc12` it was 0.29%; in that of `COc1ccc2nc(C)cc(Nc3ccc(Oc4ccc5ccccc5c4Cl)c(Cl)c3)c2c1`, 12.6%.
Same read-out and setting: in the case of `Cc1cc(NC2CCN(CC3CCCCC3)C2)nc(Nc2ccc(Cl)cc2)n1` (stereo not given) it was 3.7%; in that of `CCCc1cn2c3c(cc(C(=O)N[C@@H](Cc4ccccc4)[C@H](O)CNC4CCCCC4)cc13)N(C)S(=O)(=O)CC2`, 2.85%.
`CC(C)[C@H](NCC(=O)c1ccccc1)C(=O)O`: the inhibition was determined as 0.65%.
Same read-out and setting: with `COc1ccc2ccccc2c1CCCCN1CCN(CC(c2ccc(F)cc2)N2CCC(N3CCCC3)CC2)CC1` (stereo not given) the figure was 3.63%.
On the same count and under the same terms, with `Cc1c(CC(=O)N(C)C2CCN(CCCCCNC(=O)/C=C/c3ccc(Cl)c(Cl)c3)CC2)sc2ccc(Cl)cc12` the figure was 0.91%; with `C[C@@H](Nc1nc(NCc2ccccc2)c2sccc2n1)c1ccccc1`, 22.3%; with `Cc1cc(N[C@@H](CC(C)C)C(=O)NCCOc2ccccc2)nc(Nc2ccccc2)n1`, 2.42%.
The same measure, in the same setting: with `N=C(N)NC(=O)Nc1cc(Br)c(Cl)c(C(F)(F)F)c1` the figure was 3.32%; with `CCc1cn2c3c(cc(C(=O)N[C@@H](Cc4ccccc4)[C@H](O)CNC(C)C)cc13)N(C)S(=O)(=O)C2`, -1.87%.
Regarding `CC(=O)Oc1c(C2CCN(CCCCNC(=O)c3ccc(-c4ccc(C#N)cc4)cc3)CC2)ccc2c1CCCC2`, the inhibition is 1.16%.
On the same count and under the same terms, with `CC(=O)Nc1ccc(CNCCc2ccc(NC(=O)c3cc(Cl)cc(Cl)c3)cc2)cc1` the figure was 0.23%; with `CN1CCN(c2ccnc3ccc(NC(=O)Nc4ccc5c(c4)CCC5=O)cc23)CC1`, 2.43%; with `CCN(CC)CCCC(C)Nc1c(-c2ccc(C)cc2)cnc2ccccc12` (stereo not given), 7.44%.
Consider `CCNc1cc(C(=O)N[C@@H](Cc2ccccc2)[C@H](O)CNC(C)(C)CC(C)(C)C)c(F)c(N2CCCCS2(=O)=O)c1`, for which the inhibition was -1.17%.
Still for that read-out and setting: in the case of `O=C(NC1CC1)C1CCN(Cc2cc3ccccc3n2Cc2ccc(Cl)cc2)CC1` it was -1.61%; in that of `CC1CCCN1Cc1cccc(-c2ccc(C(=O)NCCOc3ccccc3)s2)c1` (stereo not given), 38.9%.
The same measure, in the same setting: with `Cc1cccc2nc(-c3ccc(-c4cccc(CN5CCCC5CN)c4)cc3)[nH]c12` (stereo not given) the figure was 1.46%; with `CC(C)CNCc1cccc(-c2cccc(CNC3CCN(Cc4ccccc4)CC3)c2)c1`, 2.58%; with `Cc1ccc(NC(=O)c2ccnc(N3CCN(c4ccncc4)CC3)c2)cc1F`, 4.4%.
On to `C=CCc1cc(C2CCN(CCCCNC(=O)c3ccc(-c4ccc(C#N)cc4)cc3)CC2)c(OCC(N)=O)c2c1CCCC2`, for which the inhibition was 2.67%.
The same measure, in the same setting: with `CN1CCN(CCCN(Cc2csc(-c3ccc(CNCc4ccccc4)cc3)n2)S(=O)(=O)c2ccccc2)CC1` the figure was 15.3%.
The same measure, in the same setting: with `Cc1cccc(-c2nc(Nc3ccncc3)c3ccc([N+](=O)[O-])cc3n2)n1` the figure was 7.55%.
Still for that read-out and setting: with `CC(CCCCOCCc1ccccc1)NCC(O)c1cc(Cl)c(N)c(Cl)c1` (stereo not given) the figure was 0.7%; with `Cc1cc(N2CCCC2=O)ccc1-c1ccc(C(=O)N2CCC(Oc3cccc(Cl)c3)CC2)cc1`, 1.95%.
As to `C=C[C@]1(C)C[C@@H](OC(=O)NC(=O)CCCS(=O)(=O)c2nnc(C)s2)[C@]2(C)[C@H](C)CC[C@]3(CCC(=O)[C@H]32)[C@@H](C)[C@@H]1O`, the inhibition was 11.3%.
The same measure, in the same setting: with `S=C(NCCCCCN1CCC(c2c[nH]c3ccccc23)CC1)Nc1ccc(Cl)c(Cl)c1` the figure was 1.44%; with `CCCC(CNCc1cccc(OC(F)(F)C(F)F)c1)CNc1cc(=O)c2ccccc2[nH]1` (stereo not given), -0.41%; with `OCCN1CCN(Cc2cccc(-c3ccc(-c4nc5cc(C(F)(F)F)ccc5[nH]4)s3)c2)CC1`, -3.19%.
Same read-out and setting: with `CCN1CCN(c2cc(C)c3cc(NC(=O)c4cccc(Cl)c4)ccc3n2)CC1` the figure was 9.24%; with `Cc1cc(NCCc2ccc(O)cc2)nc(NCC(c2ccccc2)c2ccccc2)n1`, 8.92%.
As for `CCCCCCCCCC(=O)NCC1CC(Br)=NO1` (stereo not given), the inhibition was -0.61%.
Same read-out and setting: in the case of `COc1ccc(Nc2ncc(C#N)c(Nc3ccccc3C(N)=O)n2)cc1N1CCN(C)CC1` it was 18.1%; in that of `CC(=O)Nc1cccc(CNCc2ccc(-c3cnc(N4CCCC(C)(C)C4)nc3)cc2)c1`, 3.36%.
